Experimental findings from ChEMBL document CHEMBL3988442, “University of Dundee, Small-Polar-MMV Screening Library” (2021) are described below.

SMILES strings stand for the structures. Out of some 53,000 compounds screened, about 900 (1.7%) showed an effect of 50% or more. The sample holds strong results, similar compounds and a random draw of the others, so the mix is not that of the screen.

In this test the test system is Mycobacterium tuberculosis. Put plainly: Cornell - Phenotypic assay to identify agents that inhibit growth of Mycobacterium tuberculosis. Type of test: functional. The arrangement: scale not given: direction of the effect not stated beside the values. The following applies: 10 mM as filed; unlikely as a test dose.
As to `O=C(NCc1ccc(Br)cc1)C1(O)CCSCC1`, the “Percent Effect” value is 26.99%.

`CCCC(=O)NCC(Cc1cccc(F)c1)N1CCCC1=O` (centres undefined): the “Percent Effect” value worked out at 2.564%.

Consider `NC(=O)C1(CCCc2ccccn2)CCCN(Cc2ncc[nH]2)C1` (centres undefined), for which the “Percent Effect” value is recorded as -6.495%.

On to `O=C1CO[C@H]2CN(Cc3cccc4[nH]ccc34)C[C@@H]2N1C1CCOCC1`, for which the “Percent Effect” value amounted to 103.3%.

For `CCNC(c1ccc(C)cc1)c1cccnc1` (centres undefined), the “Percent Effect” value is reported as -8.954%.

For the compound `COc1cccc(-c2cccc(N3CCC(N[C@@H]4CCOC4)CC3)c2)c1`, the “Percent Effect” value was 39.62%.

Turning to `CCCc1ccc(N2CCN(Cc3nc4ccccc4n3C)CC2)cc1`, the “Percent Effect” value is -0.4475%.

As to `COc1cc(CCC(=O)N2CCC(c3cc4nccnc4[nH]3)CC2)on1`, the “Percent Effect” value was 16.88%.

For `CN1CCCCCC1C(=O)NCCCn1ncc2ccccc21` (centres undefined), the “Percent Effect” value is recorded as 28.62%.

Regarding `O=S(=O)(c1ccccc1Br)N1CCC2(CC1)OCCS2`, the “Percent Effect” value is 54.27%.

For `C=C/C=c1\c(=C/C)oc2c(NCc3ccccc3)nc(CC)nc12`, the “Percent Effect” value is 44.26%.

Take `CNC(=O)CS(=O)(=O)C1CCN(S(=O)(=O)c2ccccc2Br)CC1`: the “Percent Effect” value was 7.561%.

On to `CN(Cc1ccc(-n2cccn2)cc1)C(=O)CCC(F)(F)F`, for which the “Percent Effect” value was -2.335%.

In the case of `Cc1noc(NC(=O)c2ccccc2)n1`, the “Percent Effect” value was -1.268%.

For `O=C(c1cccs1)N1CCC2(CC1)CN(c1ccsc1)C(=O)CO2`, the “Percent Effect” value came out at 16.06%.

With `CCc1nc(C2CCCN2C(=O)c2csc(COC)n2)no1` (centres undefined), the “Percent Effect” value is -20.84%.

Turning to `Cc1cn2c(n1)CCC(NC(=O)CCCn1cncn1)C2` (centres undefined), the “Percent Effect” value was determined as -12.33%.

For the compound `Cc1cc(-c2cnc(NC3CCCC3)nc2-c2ccoc2C)on1`, the “Percent Effect” value was 18.15%.

Turning to `Cc1nnc(C(C)N2CCc3[nH]c4ccc(Cl)cc4c3C2)o1` (centres undefined), the “Percent Effect” value stood at 34.8%.

As for `COCCN(Cc1ccco1)Cc1nc(-c2ccccc2)no1`, the “Percent Effect” value is -9.832%.

Regarding `COC(=O)CNC(=O)C(C)Oc1ccccc1C(F)(F)F` (centres undefined), the “Percent Effect” value stood at -2.134%.

`c1cncc(Cc2nnc3n2CCN(CC2CCOC2)CC3)c1` (centres undefined): the “Percent Effect” value is reported as 8.69%.

Regarding `O=C(NCCCN1CCCC1=O)c1ccc(-n2ccc3ccccc32)s1`, the “Percent Effect” value is reported as 19.74%.

For `Fc1ccc(Sc2ccccc2CNC2=NCCN2)cc1.I`, the “Percent Effect” value is reported as 18.51%.

In the case of `COc1ccc2c3c1CN(C(C)=O)CC3=CC(C)(C)CO2`, the “Percent Effect” value was 9.21%.

Take `Cc1cc(C(=O)N(C)CCN(C)C(=O)OC(C)(C)C)oc1C`: the “Percent Effect” value was -8.303%.

`CCc1cnc(CN(C)C2CCN(Cc3nnc(C4CC4)n3C)C2)o1` (centres undefined): the “Percent Effect” value amounted to 31.65%.

Take `Cc1ccoc1-c1nnc(CNCCn2cccn2)o1`: the “Percent Effect” value turned out to be -13.89%.

Take `CC(C)CN1Cc2c(C(=O)N(C)C)ncn2-c2ccccc2S1(=O)=O`: the “Percent Effect” value is given as -10.19%.

As for `COCC1CCN(c2nc(C(C)(C)C)nc3c2cnn3C)C1` (centres undefined), the “Percent Effect” value was 57.26%.

`CC(C)n1ccc(-c2cc(C(=O)N3CCN(C)CC3)c3ccccn23)n1.O=C(O)C(F)(F)F`: the “Percent Effect” value was -46.58%.

In the case of `CCNc1cc2c(nn1)CCN(C(=O)C1Cc3ccccc3S1)C2` (centres undefined), the “Percent Effect” value was 12.56%.

As for `CCCN1CCN(C(=O)Nc2ccccc2Cl)[C@H]2CS(=O)(=O)C[C@H]21`, the “Percent Effect” value came out at 2.165%.

Turning to `Cc1nc(CN2CCO[C@@H]3CN(C(=O)CC4CC4)CC[C@@H]3C2)cs1`, the “Percent Effect” value is recorded as 21.81%.

`CN1CCCN(c2nc(C3CCCC3)nc3c2cnn3C)CC1`: the “Percent Effect” value came to 65.73%.

Consider `Cn1cccc1C(O)CNC(=O)COc1ccc(Cl)cc1Cl` (centres undefined), for which the “Percent Effect” value was 63.83%.

Turning to `COC(=O)[C@]12CNC[C@H]1CN(Cc1nc(C)c[nH]1)C2`, the “Percent Effect” value is listed as -13.35%.

Turning to `Cn1nccc1-c1cccc(CC2CCN(S(C)(=O)=O)C2)n1` (centres undefined), the “Percent Effect” value turned out to be 50.09%.

As to `CS(=O)(=O)N1Cc2ccnn2CC(C(=O)NCc2cccnc2)C1.O=C(O)C(F)(F)F.O=C(O)C(F)(F)F` (centres undefined), the “Percent Effect” value is -34.93%.

Take `COc1cccc(Cn2ncnc2CCSC)c1`: the “Percent Effect” value was 21.64%.

Take `CC(C)CN1Cc2cccc(NC(=O)Cc3ccon3)c2C1`: the “Percent Effect” value is given as 8.389%.

Regarding `CC(C)Sc1ccc(C(C)Nc2nc3c(cnn3C)c(=O)[nH]2)cc1` (centres undefined), the “Percent Effect” value came to 64.6%.

On to `COCC(O)CN(C)c1ccnc2cc(Br)ccc12` (centres undefined), for which the “Percent Effect” value was determined as 6.843%.

As for `Cc1ccc(-c2cc(N)c(=O)n(CC(=O)NC3CCCC3)n2)s1`, the “Percent Effect” value came to -35.82%.

For the compound `CC(C)c1cc(=O)[nH]c(C(C)(C)N)n1.Cl`, the “Percent Effect” value worked out at 8.844%.

On to `CN(C)S(=O)(=O)N1CC(c2nc(-c3ccsc3)no2)C1`, for which the “Percent Effect” value was 18.06%.

For `Cn1cc(-c2ccc(C3CCCCN3Cc3cccnc3)cn2)cn1` (centres undefined), the “Percent Effect” value is reported as 36.92%.

Take `CCc1cc(O)n2nc(C3CCN(C(=O)c4ccccn4)CC3)cc2n1`: the “Percent Effect” value is recorded as 37.19%.

`Fc1cccnc1O[C@@H]1CN(Cc2ccccn2)[C@@H]2CCCO[C@@H]21.O=C(O)C(F)(F)F.O=C(O)C(F)(F)F`: the “Percent Effect” value is 2.355%.

In the case of `Cc1cccc2c1CCN(c1cc(N3CCCC3CO)ncn1)C2` (centres undefined), the “Percent Effect” value was 67.12%.

On to `CC(=O)NCCCNCc1c(C)nn(CC(C)C)c1N(C)C`, for which the “Percent Effect” value stood at 2.619%.

On to `Cc1nnc2n1CCN(C(=O)c1cc(C)n(-c3ccccc3)c1C)C2`, for which the “Percent Effect” value came out at -35.93%.

`Cc1ccc(CN2CCC3(CCCN3C(=O)C(C)C)CC2)o1`: the “Percent Effect” value is recorded as -8.279%.

Consider `COc1ccc(-c2cc(C3CCCNC3)ccn2)cc1.Cl` (centres undefined), for which the “Percent Effect” value is reported as 13.34%.

On to `Cc1oc(C)c(C(=O)NS(=O)(=O)c2ccc3c(c2)OCCO3)c1Br`, for which the “Percent Effect” value is 6.395%.

Turning to `O=C(O)C(F)(F)F.O=C(c1c[nH]cn1)N1CCOCC2(C1)CN(c1ccccc1)C(=O)CO2` (centres undefined), the “Percent Effect” value is given as 29.26%.

`Cc1cnn(CCCNCc2csc(COc3ccccc3)n2)c1`: the “Percent Effect” value was found to be 86.59%.

With `COc1ccc(N2CCN(C(=O)C3CN(C)C(=O)N3)CC2(C)C)cc1` (centres undefined), the “Percent Effect” value came to 2.102%.

On to `Cc1nc(C)n(CC2CCCN2Cc2cccc3c2OCCO3)n1` (centres undefined), for which the “Percent Effect” value is reported as -6.241%.

Consider `Cc1cc(OCC(=O)NS(=O)(=O)c2c(C)noc2C)ccc1Cl`, for which the “Percent Effect” value was 39.96%.

With `CCCOc1cccc(C(=O)N2CCCC(n3cncn3)C2)c1` (centres undefined), the “Percent Effect” value is 2.869%.

With `CC(C)Nc1nc(N2CCCC2)nc2c1CN(C)CC2`, the “Percent Effect” value was 33.38%.

Take `CC1CCN(c2ccc(=O)n(CC(=O)NCCc3ccccc3)n2)CC1`: the “Percent Effect” value is listed as 45.57%.

Take `Cc1nc(C)n(CC2CCCN(c3ncnc4ccsc34)C2)n1` (centres undefined): the “Percent Effect” value is reported as 51.96%.

For the compound `COc1cccc(CNCc2ccc(F)c(Cl)c2)c1O`, the “Percent Effect” value is recorded as 2.035%.

Take `CCn1cnnc1C1CCN(C(=O)c2ccc(OC(C)C)nc2)CC1`: the “Percent Effect” value is recorded as 22.89%.

`N#Cc1ccc(C(=O)O)nc1/C=C/c1cccc(Br)c1`: the “Percent Effect” value is reported as 10.67%.

For the compound `Cc1nc(CN(C)C2CCCN(c3ccccc3)C2)no1` (centres undefined), the “Percent Effect” value is given as -1.27%.

Consider `Cc1cc(N2CCOCC2)ccc1NC(C)c1nc(C(C)C)no1` (centres undefined), for which the “Percent Effect” value was determined as 72.08%.
